Experiments:
[1] = test system: Epidermal growth factor receptor (Homo sapiens), P00533 [T790M]; conditions: at 1 µM
[2] = test system: Epidermal growth factor receptor (Homo sapiens), P00533 [L858R,T790M]; conditions: at 0.1 µM
[3] = test system: Epidermal growth factor receptor (Homo sapiens), P00533 [L858R,T790M]; conditions: at 1 µM
[4] = target: Ephrin type-A receptor 2 (Homo sapiens) (UniProt P29317); conditions: at 0.1 µM
[5] = target: Ephrin type-A receptor 2 (Homo sapiens) (UniProt P29317); conditions: at 1 µM
[6] = target: T1, Ephrin type-A receptor 3 (Homo sapiens) (UniProt P29320); conditions: at 0.1 µM
T1 sequence (whole entry): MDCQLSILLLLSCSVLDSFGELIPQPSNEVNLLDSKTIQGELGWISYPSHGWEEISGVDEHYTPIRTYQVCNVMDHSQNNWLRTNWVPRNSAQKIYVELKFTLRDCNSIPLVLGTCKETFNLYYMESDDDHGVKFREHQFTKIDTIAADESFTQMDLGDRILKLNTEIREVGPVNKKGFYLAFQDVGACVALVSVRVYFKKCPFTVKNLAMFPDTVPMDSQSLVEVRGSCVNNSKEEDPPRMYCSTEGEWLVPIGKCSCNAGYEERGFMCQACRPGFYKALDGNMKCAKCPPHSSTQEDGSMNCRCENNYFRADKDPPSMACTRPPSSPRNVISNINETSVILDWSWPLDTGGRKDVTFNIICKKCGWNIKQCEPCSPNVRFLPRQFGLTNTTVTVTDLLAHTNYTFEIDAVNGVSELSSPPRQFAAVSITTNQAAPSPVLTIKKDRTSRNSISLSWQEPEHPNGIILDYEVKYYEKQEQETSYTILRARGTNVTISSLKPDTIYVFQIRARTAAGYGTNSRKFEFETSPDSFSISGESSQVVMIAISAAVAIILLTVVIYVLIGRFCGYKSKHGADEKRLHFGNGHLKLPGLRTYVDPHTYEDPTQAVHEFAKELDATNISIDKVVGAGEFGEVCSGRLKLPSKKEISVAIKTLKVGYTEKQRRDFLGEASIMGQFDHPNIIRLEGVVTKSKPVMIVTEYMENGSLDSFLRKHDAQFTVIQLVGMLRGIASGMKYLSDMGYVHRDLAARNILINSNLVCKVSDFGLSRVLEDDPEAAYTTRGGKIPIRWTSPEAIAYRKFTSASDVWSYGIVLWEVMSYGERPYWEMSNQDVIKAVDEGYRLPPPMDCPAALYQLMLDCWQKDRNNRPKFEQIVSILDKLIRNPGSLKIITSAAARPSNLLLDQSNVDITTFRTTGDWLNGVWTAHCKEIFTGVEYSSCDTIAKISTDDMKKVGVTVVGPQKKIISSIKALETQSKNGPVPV

[7] = target: T1, Ephrin type-A receptor 3 (Homo sapiens); conditions: at 1 µM
[8] = target: Ephrin type-A receptor 4 (Homo sapiens) (UniProt P54764); conditions: at 0.1 µM
Ephrin type-A receptor 4 (Homo sapiens), sequence (P54764 whole entry): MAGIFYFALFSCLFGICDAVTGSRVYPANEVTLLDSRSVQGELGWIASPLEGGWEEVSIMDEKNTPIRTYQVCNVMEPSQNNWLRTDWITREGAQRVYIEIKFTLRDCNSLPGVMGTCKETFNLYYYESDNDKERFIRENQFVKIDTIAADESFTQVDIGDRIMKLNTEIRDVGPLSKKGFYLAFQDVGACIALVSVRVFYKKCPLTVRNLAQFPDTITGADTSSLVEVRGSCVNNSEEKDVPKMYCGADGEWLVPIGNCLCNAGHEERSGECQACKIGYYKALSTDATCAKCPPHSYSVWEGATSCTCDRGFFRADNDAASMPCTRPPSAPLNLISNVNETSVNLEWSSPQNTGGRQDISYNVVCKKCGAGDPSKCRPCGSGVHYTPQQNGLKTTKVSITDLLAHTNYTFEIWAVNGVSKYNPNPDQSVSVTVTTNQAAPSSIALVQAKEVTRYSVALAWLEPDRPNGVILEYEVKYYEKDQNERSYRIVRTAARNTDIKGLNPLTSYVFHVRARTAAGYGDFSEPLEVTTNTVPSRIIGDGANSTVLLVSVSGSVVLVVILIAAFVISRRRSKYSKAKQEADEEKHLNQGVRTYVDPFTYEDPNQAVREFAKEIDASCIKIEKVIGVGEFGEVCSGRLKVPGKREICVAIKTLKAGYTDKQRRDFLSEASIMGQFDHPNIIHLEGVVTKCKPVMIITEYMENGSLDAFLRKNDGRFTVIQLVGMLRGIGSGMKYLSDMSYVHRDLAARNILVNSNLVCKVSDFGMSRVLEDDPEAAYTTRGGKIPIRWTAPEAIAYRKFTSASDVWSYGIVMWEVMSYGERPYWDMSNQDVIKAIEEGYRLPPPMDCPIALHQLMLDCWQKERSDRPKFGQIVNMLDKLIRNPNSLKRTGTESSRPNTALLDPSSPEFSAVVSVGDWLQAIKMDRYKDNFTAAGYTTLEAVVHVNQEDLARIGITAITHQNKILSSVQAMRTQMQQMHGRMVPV

[9] = target: Ephrin type-A receptor 4 (Homo sapiens) (UniProt P54764); conditions: at 1 µM
[10] = target: T2, Ephrin type-B receptor 2 (Homo sapiens) (UniProt P29323); conditions: at 0.1 µM;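 note: reported as mean inhibition of EPHB2, from the GSK PKIS dataset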
T2 sequence (whole entry): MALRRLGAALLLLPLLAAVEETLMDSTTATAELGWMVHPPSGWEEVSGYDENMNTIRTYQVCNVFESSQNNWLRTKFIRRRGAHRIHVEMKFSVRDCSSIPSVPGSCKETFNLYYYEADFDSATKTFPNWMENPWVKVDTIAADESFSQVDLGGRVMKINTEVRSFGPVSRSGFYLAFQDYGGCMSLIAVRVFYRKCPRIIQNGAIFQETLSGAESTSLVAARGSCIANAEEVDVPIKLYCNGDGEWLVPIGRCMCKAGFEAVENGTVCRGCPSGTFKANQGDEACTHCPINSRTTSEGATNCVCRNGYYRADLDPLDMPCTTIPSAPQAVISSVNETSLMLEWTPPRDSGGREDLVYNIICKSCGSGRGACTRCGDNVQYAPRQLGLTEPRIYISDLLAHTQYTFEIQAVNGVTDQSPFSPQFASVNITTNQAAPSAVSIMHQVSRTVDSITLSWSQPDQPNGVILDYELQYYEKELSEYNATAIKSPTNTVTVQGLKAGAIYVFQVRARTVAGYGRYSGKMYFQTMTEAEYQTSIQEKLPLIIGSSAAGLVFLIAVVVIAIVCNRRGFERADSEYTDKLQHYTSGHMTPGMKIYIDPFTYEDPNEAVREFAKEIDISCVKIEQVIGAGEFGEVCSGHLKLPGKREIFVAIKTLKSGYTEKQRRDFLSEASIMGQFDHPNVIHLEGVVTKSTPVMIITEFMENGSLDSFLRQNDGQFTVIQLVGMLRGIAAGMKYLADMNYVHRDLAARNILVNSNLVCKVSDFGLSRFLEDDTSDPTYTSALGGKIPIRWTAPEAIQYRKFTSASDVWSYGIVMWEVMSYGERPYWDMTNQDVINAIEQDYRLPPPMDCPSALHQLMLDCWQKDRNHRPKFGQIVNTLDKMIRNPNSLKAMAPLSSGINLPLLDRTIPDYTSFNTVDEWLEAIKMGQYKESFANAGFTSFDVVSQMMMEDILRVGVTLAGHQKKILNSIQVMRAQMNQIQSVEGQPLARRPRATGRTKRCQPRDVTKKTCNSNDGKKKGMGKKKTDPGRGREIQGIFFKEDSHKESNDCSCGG

Epidermal growth factor receptor (Homo sapiens), P00533 [T790M], sequence (P00533 whole entry T790M): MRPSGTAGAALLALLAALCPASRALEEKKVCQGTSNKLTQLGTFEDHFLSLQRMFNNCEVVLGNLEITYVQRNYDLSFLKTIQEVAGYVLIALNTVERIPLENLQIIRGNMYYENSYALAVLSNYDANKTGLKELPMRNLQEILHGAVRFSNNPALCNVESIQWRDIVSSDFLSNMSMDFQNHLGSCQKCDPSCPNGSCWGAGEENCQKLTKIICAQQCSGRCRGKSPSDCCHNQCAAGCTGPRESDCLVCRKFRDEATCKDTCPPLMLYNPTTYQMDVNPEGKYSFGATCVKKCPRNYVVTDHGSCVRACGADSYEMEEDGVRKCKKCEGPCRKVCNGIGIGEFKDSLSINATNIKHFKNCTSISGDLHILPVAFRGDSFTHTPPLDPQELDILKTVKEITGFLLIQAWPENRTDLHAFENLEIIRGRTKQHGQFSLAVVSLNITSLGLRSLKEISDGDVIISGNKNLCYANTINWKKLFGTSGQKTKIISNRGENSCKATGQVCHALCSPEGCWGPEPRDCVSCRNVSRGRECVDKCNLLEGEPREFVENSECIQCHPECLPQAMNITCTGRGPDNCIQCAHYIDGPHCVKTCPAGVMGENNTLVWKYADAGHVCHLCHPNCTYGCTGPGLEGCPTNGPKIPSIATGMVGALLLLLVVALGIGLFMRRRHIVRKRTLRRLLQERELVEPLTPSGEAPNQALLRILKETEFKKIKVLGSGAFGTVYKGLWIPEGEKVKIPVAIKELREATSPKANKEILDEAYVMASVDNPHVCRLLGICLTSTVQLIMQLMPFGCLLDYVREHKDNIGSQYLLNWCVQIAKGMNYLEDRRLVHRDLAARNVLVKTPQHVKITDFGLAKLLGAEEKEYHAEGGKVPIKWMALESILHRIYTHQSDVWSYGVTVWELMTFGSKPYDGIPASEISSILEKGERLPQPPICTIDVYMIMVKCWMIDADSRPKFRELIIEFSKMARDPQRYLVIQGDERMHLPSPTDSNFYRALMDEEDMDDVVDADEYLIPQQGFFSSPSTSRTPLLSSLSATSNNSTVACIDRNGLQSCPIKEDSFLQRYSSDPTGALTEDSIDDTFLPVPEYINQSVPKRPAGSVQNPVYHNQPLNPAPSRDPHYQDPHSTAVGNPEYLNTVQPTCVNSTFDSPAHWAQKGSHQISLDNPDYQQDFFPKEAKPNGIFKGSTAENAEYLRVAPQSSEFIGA
Ephrin type-A receptor 2 (Homo sapiens), sequence (P29317 whole entry): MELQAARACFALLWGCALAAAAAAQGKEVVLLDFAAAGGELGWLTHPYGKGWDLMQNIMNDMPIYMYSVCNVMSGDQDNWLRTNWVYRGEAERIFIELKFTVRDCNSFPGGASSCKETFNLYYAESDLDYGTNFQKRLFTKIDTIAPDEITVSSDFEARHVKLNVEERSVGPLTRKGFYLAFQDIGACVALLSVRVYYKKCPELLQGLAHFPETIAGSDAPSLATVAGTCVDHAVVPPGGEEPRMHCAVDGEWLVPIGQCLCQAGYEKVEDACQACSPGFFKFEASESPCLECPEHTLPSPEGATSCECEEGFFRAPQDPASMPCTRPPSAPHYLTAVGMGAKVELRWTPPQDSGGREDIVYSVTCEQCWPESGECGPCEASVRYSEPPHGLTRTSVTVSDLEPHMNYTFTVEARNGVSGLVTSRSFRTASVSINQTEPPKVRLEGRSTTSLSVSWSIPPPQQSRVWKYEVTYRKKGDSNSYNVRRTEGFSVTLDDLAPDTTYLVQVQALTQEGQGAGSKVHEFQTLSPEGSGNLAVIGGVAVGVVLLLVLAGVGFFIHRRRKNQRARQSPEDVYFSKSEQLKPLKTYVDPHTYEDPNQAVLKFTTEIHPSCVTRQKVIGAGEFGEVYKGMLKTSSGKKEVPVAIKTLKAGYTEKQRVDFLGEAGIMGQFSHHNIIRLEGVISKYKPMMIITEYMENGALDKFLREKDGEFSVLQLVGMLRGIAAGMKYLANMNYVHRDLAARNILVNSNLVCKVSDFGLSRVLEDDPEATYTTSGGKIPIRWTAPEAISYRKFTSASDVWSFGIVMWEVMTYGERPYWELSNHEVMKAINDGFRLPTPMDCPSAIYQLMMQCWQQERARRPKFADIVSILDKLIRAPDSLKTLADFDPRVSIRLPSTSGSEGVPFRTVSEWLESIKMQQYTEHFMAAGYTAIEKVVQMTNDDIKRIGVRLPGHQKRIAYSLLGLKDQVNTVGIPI
Epidermal growth factor receptor (Homo sapiens), P00533 [L858R,T790M], sequence (P00533 whole entry T790M/L858R, looked up): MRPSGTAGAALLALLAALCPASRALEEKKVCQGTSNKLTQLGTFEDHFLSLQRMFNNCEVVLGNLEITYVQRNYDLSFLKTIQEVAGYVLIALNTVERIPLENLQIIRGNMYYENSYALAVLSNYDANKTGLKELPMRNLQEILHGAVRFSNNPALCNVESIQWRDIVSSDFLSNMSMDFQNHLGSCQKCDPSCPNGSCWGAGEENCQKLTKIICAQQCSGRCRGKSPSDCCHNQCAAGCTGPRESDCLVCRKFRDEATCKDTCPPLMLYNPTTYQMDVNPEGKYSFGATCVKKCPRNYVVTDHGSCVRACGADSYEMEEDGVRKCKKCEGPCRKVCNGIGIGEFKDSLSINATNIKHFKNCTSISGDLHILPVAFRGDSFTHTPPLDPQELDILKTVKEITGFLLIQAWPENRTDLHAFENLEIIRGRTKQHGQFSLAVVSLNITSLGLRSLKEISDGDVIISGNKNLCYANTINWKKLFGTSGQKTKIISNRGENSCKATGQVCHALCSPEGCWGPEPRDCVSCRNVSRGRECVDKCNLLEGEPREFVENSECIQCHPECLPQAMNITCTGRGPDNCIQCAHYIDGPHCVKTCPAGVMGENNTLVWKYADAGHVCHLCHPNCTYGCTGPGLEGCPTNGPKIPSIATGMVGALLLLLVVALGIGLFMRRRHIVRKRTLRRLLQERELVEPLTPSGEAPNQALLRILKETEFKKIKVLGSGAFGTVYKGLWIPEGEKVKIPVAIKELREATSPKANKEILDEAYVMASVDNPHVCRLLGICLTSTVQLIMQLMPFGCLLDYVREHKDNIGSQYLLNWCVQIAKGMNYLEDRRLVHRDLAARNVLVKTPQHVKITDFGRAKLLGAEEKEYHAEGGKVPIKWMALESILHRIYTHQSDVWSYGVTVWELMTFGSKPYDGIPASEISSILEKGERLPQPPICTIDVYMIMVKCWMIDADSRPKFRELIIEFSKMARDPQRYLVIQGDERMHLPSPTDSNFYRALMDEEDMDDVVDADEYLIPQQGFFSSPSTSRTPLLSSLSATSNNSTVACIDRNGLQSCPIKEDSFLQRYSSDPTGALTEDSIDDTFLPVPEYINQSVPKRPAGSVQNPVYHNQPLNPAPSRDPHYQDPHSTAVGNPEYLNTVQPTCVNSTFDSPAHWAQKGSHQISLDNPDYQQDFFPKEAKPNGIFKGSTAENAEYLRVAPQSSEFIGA

Row | Compound | inhibition [1] [%] | inhibition [2] [%] | inhibition [3] [%] | inhibition [4] [%] | inhibition [5] [%] | inhibition [6] [%] | inhibition [7] [%] | inhibition [8] [%] | inhibition [9] [%] | inhibition [10] [%]
1 | COC(=O)Nc1nc2cc(Oc3ccc(NC(=O)Nc4cccc(Br)c4)cc3)ccc2[nH]1 | 2.61 | -0.2 | -0.25 | 28.1 | 55.2 | 13 | 12.4 | 52.1 | 76.9 | 56.7
2 | Cc1ccc(NC(=O)CC2CC2)cc1-c1ccc(C(=O)NCC2CC2)cc1 | 2.09 | 0.02 | 0.35 | 0.66 | 1.4 | 3.45 | 4.59 | 8.26 | 12.9 | 6.33
3 | CCn1c(-c2nonc2N)nc2c(C#CC(C)(C)O)nc(OCCNC)cc21 | 1.6 | -1.42 | 0.02 | 0.18 | -0.52 | 1.69 | 3.22 | 4 | 8.24 | 8.92
4 | O=S(=O)(CCOCc1ccc(-c2ccc3ncnc(Nc4ccc(OCc5cccc(F)c5)c(Cl)c4)c3c2)o1)c1ccccc1 | 2.25 | -3.02 | 1.89 | -3.01 | -2.3 | -1.7 | 0.9 | 2.2 | 5.8 | 8
5 | N#Cc1c(NC(=O)c2ccccc2F)sc2c1CCCC2 | -1.31 | -0.25 | -0.34 | -2.61 | -2.44 | -3.2 | -1.65 | -3.04 | -0.99 | -7.95
6 | COC(=O)c1ccc2c(c1)C(=Cc1cc(Br)c(O)c(Br)c1)C(=O)N2 | 0.92 | -1.65 | 2.81 | 1.71 | 0.89 | 0.28 | 4.62 | 6.35 | 12.2 | 6.3
7 | CS(=O)(=O)Nc1cccc(-c2ccc3c(NC(=O)C4CC4)n[nH]c3c2)c1 | -1.01 | 0.55 | -1.6 | 0.19 | 1.68 | 1.66 | -1.02 | 1.83 | -7.46 | -4.01
8 | OCc1ccc(-c2nc(-c3ccccn3)c(-c3ccc4c(c3)OCO4)[nH]2)cc1 | 0.84 | 3.54 | 0.26 | 2.78 | 2.31 | 6.06 | 6.97 | 9.84 | 7.48 | 12.2
9 | Cc1cc(-c2ccccn2)cc(C)c1/C=C/c1cncc(-c2nn[nH]n2)c1 | 1.45 | -2.34 | 3.4 | 0.59 | 2.96 | 3.5 | 4.9 | 6.16 | 17.3 | 5.94
10 | CCn1c(-c2nonc2N)nc2ccc(F)cc21 | 6.26 | 3.36 | 6.82 | 0.18 | 0.43 | 4.17 | 4.99 | 11.3 | 15 | 7.78
11 | Cc1nc(-c2ccccc2)n2nc(NCCCN3CCOCC3)ncc12 | 2 | -0.39 | 3.29 | 0.3 | -0.95 | 3.7 | 4.01 | 5.25 | 8.81 | -0.43
12 | Cc1ccc(Nc2ccnc(Nc3cccc(C(N)=O)c3)n2)cc1O | 14.9 | 2.53 | 5.38 | 1.66 | 23.3 | 14.3 | 33.9 | 17.1 | 62.9 | 8.62
13 | COc1cc(Nc2nccc(-c3cnn4ncccc34)n2)cc(OC)c1 | -0.64 | 2.35 | 15.8 | 2.66 | 24.3 | 3.17 | 11.1 | 9.67 | 45.3 | 4.13
14 | COc1cc(/C=N/Nc2ncnc3c2cnn3C(C)C)ccc1O | 0.47 | -0.23 | 2.31 | 1.56 | 21.1 | 3.55 | 7.89 | 7.43 | 32.9 | 5.57
15 | COc1ccc2ncnc(Nc3ccc(OCc4ccccc4)cc3)c2c1 | 5.68 | 2.24 | 4.15 | 1.06 | 0.85 | 2.45 | 3.28 | 5.9 | 5.92 | 3.16
16 | Cc1ccc2c(-c3ccnc(Nc4ccc5c(c4)OCCO5)n3)c(-c3ccc(C(F)(F)F)cc3)nn2n1 | 1.14 | 2.01 | 2.06 | 2.03 | 0.72 | 1.81 | 0 | 1.21 | 3.57 | -7.93
17 | c1ccc(Cc2nc3ccc(Nc4ncnc5ccccc45)cc3[nH]2)cc1 | 2.67 | 1.06 | -0.39 | 1.21 | 0.81 | 4.49 | 4.41 | 9.01 | 11.7 | 8.45

Row | Compound | inhibition [1] [%] | inhibition [2] [%] | inhibition [3] [%] | inhibition [4] [%] | inhibition [5] [%] | inhibition [6] [%] | inhibition [7] [%] | inhibition [8] [%] | inhibition [9] [%] | inhibition [10] [%]
18 | C[C@@H](Oc1cc(-n2cnc3ccc(OCC4CCN(C)CC4)cc32)sc1C(N)=O)c1ccccc1C(F)(F)F | 1.67 | 1.72 | 18.6 | -3.67 | -3.26 | -6.9 | -0.01 | -6.91 | -4.57 | -9.54
19 | Cc1cc(O)cc(C)c1/C=C/c1cncc(C(=O)N(C)C)c1 | 0.44 | -0.03 | -0.26 | 2.13 | 4.81 | 6.48 | 8.52 | 8.99 | 18.6 | 9.34
20 | NS(=O)(=O)c1ccc(N/N=C2\C(=O)Nc3ccc(Cl)cc32)cc1 | 4.35 | -0.89 | 2.78 | 1.86 | 1.3 | 4.83 | 4.35 | 7.66 | 12.2 | 3.99
21 | NS(=O)(=O)c1ccc(Nc2cc(-c3cccc(O)c3)n[nH]2)cc1 | 3.02 | 4.99 | 3.61 | 1.13 | 0.64 | 6.18 | 6.36 | 10.1 | 7.86 | 6.18
22 | NC(=O)c1sc(-n2cnc3ccccc32)cc1OCc1ccccc1Br | 1.85 | 2.85 | 1.45 | 0.63 | 0.39 | 1.18 | 3.38 | 6.29 | 9.89 | 5.64
23 | O=C1Nc2ccccc2/C1=C/Nc1ccc2[nH]c(=O)[nH]c2c1 | 7.07 | 4.62 | 3.05 | 2.36 | 3.88 | 5.7 | 9.27 | 12.9 | 16.3 | 15.9
24 | COc1ccc(-c2nn3ncccc3c2-c2ccnc(Nc3cccc(C(F)(F)F)c3)n2)cc1 | 2.06 | -0.41 | 7.35 | 0.1 | -0.64 | 4.37 | 5.21 | 5.95 | 8.87 | 2.91
25 | Oc1cccc(-c2nc(-c3ccccc3)[nH]c2-c2ccncc2)c1 | 2.55 | 2.26 | 4.01 | 1.93 | 7.66 | 7.79 | 6.42 | 11.7 | 32.9 | 8.8
26 | Nc1nccc(-c2c(-c3ccc(F)cc3)nn3cc(C(F)(F)F)ccc23)n1 | 2.37 | -0.45 | 1.18 | 0.62 | -0.02 | 0.75 | -0.28 | 2.89 | 5.34 | -9.27
27 | CCS(=O)(=O)c1ccc(OC)c(Nc2ncc(-c3cccc(OC)c3)o2)c1 | -0.32 | -0.04 | 0.18 | 3.67 | 3.85 | 5.57 | 8.5 | 6.27 | 12 | 9.46
28 | CCCN1CCCC(c2ccc(Nc3nc(Nc4cc(F)ccc4C(N)=O)c4cc[nH]c4n3)c(OC)c2)C1 (stereo not given) | 79.3 | 55.5 | 85.6 | -1.17 | -1.1 | 3.86 | 4.27 | 8.97 | 4.53 | 8.14
29 | COC(=O)c1cncc(/C=C/c2c(C)cc(O)cc2C)c1 | 4.21 | 0.04 | 4.09 | 10.3 | 40.2 | 7.42 | 16.2 | 19 | 66.6 | 15.3
30 | COc1cccc(-n2nc(C)c3c(N/N=C(\C)c4ccncc4)ncnc32)c1 | -1.56 | -0.53 | -1.32 | -1.68 | -1.94 | -0.57 | 2.37 | 3.69 | 6.36 | 2.52
31 | COc1cc2ncn(-c3cc(OCc4ccccc4S(C)(=O)=O)c(C#N)s3)c2cc1OC | 8.63 | 16.9 | 62.5 | 9.06 | 34.4 | 8.09 | 13.6 | 15.2 | 57.3 | 14
32 | COc1cc2ncnc(Nc3ccc4c(cnn4Cc4ccccc4)c3)c2cc1OC | 36.2 | 1.03 | 3.09 | -2.8 | -2.26 | 1.64 | 2.12 | 4.83 | 6.82 | 4.85
33 | CCS(=O)(=O)c1ccc(OC)c(Nc2nccc(N(C)c3ccc4c(C)n[nH]c4c3)n2)c1 | 18.8 | 2.67 | 4.47 | 3.32 | 10.1 | 4.4 | 12.2 | 11.8 | 45.3 | 16.4

From ChEMBL document CHEMBL1961873, “Compounds: GSK PKIS; Assays: Nanosyn kinase panel” (2012)
